Measurements published in PubChem BioAssay (NCATS).
Inconclusive results are not listed. Where a call stands in place of a potency, no number is given. Values without a mark were called inactive. Active and inactive are the calls of the source. Calls come from the whole dose curve; as a rule, active = well fitted curve in the direction sought with a large enough effect; inconclusive = small, poorly fitted or top-dose-only effect, or another doubt; inactive = no such curve, though single readings can be large; an effect the other way counts as inactive or inconclusive.

Assays:
[1] = molecular target: Rap guanine nucleotide exchange factor 3 (Homo sapiens) (UniProt O95398); assay: Confirmatory qHTS for antagonist of cAMP-regulated guanine nucleotide exchange factor 3 (EPAC1) (AID 1645880); settings: EPAC1 Rap1B-BODIPY-GDP exchange, fluorescence; activity, negative = inhibition: at 115 µM (top of the series); note: nearly all actives have a fitted effect of over 55% in size; note: potency is the fitted concentration of half-maximal effect
Rap guanine nucleotide exchange factor 3 (Homo sapiens), sequence (O95398 whole entry, looked up): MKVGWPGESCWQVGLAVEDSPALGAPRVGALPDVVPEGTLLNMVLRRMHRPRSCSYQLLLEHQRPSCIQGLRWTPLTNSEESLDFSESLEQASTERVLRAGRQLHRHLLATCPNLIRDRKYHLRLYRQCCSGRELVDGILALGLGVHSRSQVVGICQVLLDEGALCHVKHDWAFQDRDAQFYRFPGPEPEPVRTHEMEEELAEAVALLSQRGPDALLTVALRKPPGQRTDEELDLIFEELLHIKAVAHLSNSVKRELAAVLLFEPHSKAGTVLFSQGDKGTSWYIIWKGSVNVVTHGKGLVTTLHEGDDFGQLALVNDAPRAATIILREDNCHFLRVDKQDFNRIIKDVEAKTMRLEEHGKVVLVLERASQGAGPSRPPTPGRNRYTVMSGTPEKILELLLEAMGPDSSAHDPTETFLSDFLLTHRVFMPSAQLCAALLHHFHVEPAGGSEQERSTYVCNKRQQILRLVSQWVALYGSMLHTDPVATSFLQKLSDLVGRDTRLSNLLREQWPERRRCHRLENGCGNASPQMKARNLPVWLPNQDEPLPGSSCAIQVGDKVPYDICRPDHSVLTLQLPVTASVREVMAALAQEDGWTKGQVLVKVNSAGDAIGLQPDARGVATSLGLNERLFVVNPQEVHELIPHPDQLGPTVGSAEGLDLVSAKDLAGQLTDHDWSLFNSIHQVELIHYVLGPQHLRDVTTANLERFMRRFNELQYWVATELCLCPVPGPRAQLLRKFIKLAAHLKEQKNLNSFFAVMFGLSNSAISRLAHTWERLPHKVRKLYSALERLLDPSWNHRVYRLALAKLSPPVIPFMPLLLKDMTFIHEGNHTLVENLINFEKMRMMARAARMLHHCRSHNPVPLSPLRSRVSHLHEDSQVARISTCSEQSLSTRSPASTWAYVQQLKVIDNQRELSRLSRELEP
Procedure, shortened: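 Nucleotide exchange uses 100 nM EPAC1, 250 nM RAP1B-BODIPY-GDP and 50 uM GDP, with compounds in a concentration-titration series. After 5 min at room temperature, fluorescence (480 nm ex/540 nm em) is read every 5 min for 30 min. Data are normalized to control ATA and DMSO.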

[2] = molecular target: Rap guanine nucleotide exchange factor 3 (Homo sapiens) (UniProt O95398); assay: Confirmatory qHTS for agonist of cAMP-regulated guanine nucleotide exchange factor 3 (EPAC1) (AID 1645881);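 note: EPAC1 catalysed release of BODIPY-GDP from Rap1B seen as fluorescence loss; nearly all actives have a fitted effect of over 75% in size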
[3] = molecular target: Rap guanine nucleotide exchange factor 4 (Homo sapiens) (UniProt Q8WZA2); assay: Confirmatory qHTS for agonist of cAMP-regulated guanine nucleotide exchange factor 4 (EPAC2) (AID 1645884);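 note: nucleotide exchange releases bodipy-GDP from Rap1 and this lowers its fluorescence; nearly all actives have a fitted effect of over 65% in size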
Rap guanine nucleotide exchange factor 4 (Homo sapiens), sequence (Q8WZA2 whole entry, looked up): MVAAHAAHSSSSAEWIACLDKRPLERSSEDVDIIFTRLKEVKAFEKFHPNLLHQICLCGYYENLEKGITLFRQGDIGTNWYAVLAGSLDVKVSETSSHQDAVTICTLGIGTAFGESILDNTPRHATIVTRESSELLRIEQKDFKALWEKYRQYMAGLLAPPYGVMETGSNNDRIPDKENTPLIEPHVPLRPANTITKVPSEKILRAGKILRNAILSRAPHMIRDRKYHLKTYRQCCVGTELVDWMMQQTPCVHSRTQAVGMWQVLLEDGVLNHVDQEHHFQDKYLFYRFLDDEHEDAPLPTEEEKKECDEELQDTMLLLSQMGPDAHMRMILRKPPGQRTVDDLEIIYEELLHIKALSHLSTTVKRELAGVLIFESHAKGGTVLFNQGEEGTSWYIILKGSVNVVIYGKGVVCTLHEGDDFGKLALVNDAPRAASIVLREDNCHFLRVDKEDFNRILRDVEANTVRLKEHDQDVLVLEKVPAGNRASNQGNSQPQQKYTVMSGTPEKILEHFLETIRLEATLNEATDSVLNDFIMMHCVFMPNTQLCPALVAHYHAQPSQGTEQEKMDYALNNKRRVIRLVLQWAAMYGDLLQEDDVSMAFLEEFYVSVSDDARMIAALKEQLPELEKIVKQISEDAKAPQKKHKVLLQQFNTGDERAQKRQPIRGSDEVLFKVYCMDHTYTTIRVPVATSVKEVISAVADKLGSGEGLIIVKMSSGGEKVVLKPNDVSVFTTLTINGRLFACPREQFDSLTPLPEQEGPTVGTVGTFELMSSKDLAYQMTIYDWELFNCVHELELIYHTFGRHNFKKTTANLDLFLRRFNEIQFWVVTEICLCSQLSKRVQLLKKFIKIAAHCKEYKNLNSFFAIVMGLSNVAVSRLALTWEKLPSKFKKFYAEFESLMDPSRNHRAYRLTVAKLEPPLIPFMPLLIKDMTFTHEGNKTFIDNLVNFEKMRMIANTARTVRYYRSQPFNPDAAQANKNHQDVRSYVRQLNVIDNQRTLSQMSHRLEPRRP

[4] = molecular target: Rap guanine nucleotide exchange factor 4 (Homo sapiens) (UniProt Q8WZA2); assay: Confirmatory qHTS for antagonist of cAMP-regulated guanine nucleotide exchange factor 4 (EPAC2) (AID 1645885); note: nearly all actives have a fitted effect of over 25% in size; note: potency is the fitted concentration of half-maximal effect
[5] = molecular target: Rap guanine nucleotide exchange factor 3 (Homo sapiens) (UniProt O95398); assay: Counterscreen qHTS for antagonist of cAMP-regulated guanine nucleotide exchange factor 3 (EPAC1) (AID 1645888);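 note: fluorescence loss as bound BODIPY-GDP is released from Rap1B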
Procedure, shortened: (§1)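 Rap1B–BODIPY-GDP (250 nM) with 50 uM GDP; compounds pin-transferred to 9.74 nM–152 uM final (activator) or from 7.32 nM upwards (inhibitor). Fluorescence Ex/Em 480/540 nm read at 5 and 30 min, then after adding cAMP or buffer, at room temperature.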

[6] = molecular target: Rap guanine nucleotide exchange factor 3 (Homo sapiens) (UniProt O95398); assay: Counterscreen qHTS for agonist of cAMP-regulated guanine nucleotide exchange factor 3 (EPAC1) (AID 1645889); note: nearly all actives have a fitted effect of over 40% in size; note: potency is the fitted concentration of half-maximal effect
Procedure, shortened: as §1

Row | Structure (SMILES) | Potency [1] | Potency [2] | activation [3] | Potency [4] | activity change, negative = inhibition [5] | activation [6] | Potency [3] | Potency [5] | Potency [6] | outcome [4]
1 | CN(C(=O)CSc1nc2[nH]ncc2c(=O)[nH]1)c1ccccc1 | inactive | inactive | 1.67% [at 17.1 µM, percent relative to cAMP agonist control] | inactive | -21.3% [at 30.8 µM] | -11.1% [at 30.8 µM] | – | – | – | –
2 | COc1cccc(CN(C)CC(=O)Nc2c(C)cccc2C(C)C)c1 | inactive | inactive | 9.26% [at 17.1 µM, percent relative to cAMP agonist control] | inactive | -8.13% [at 30.8 µM] | 14.6% [at 30.8 µM] | – | – | – | –
3 | COc1cc(CNc2ccc(O)cc2)cc(Br)c1OCc1ccccc1 | inactive | inactive | – | inactive | – | – | inactive | inactive | inactive | –
4 | O=C(CSc1nc2ccsc2c(=O)n1CC1CCC(C(=O)O)CC1)c1ccc(Cl)cc1 (stereo not given) | 47.8 µM (active) | inactive | – | inactive | – | – | inactive | inactive | inactive | –
5 | CCCCn1nnc(NC(=O)c2ccco2)n1 | inactive | inactive | 6.58% [at 17.1 µM, percent relative to cAMP agonist control] | inactive | 4.22% [at 30.8 µM] | 0.136% [at 30.8 µM] | – | – | – | –
6 | C/C(=N\NC(=O)c1cc(O)ccc1O)c1cccc(NC(=O)c2ccc(Cl)cc2)c1 | 75.7 µM (active) | inactive | – | inactive | – | – | inactive | inactive | inactive | –
7 | COC(=O)/C(N=Nc1cccc(C(F)(F)F)c1)=C(\C)O | inactive | inactive | 10.2% [at 17.1 µM, percent relative to cAMP agonist control] | inactive | -9.14% [at 30.8 µM] | 22.5% [at 30.8 µM] | – | – | – | –
8 | CCCCc1nc(SCCOC)c2c(=O)n(C)c(=O)n(C)c2n1 | inactive | inactive | 4.93% [at 17.1 µM, percent relative to cAMP agonist control] | inactive | -15.9% [at 30.8 µM] | -0.239% [at 30.8 µM] | – | – | – | –
9 | C=C1CCN(C(Cc2ccccc2)C(=O)OC)S(=O)(=O)c2ccc(F)cc21 (stereo not given) | inactive | inactive | 11.5% [at 17.1 µM, percent relative to cAMP agonist control] | inactive | 2.02% [at 30.8 µM] | 14% [at 30.8 µM] | – | – | – | –
10 | COc1ccc(Cl)cc1NC(=O)CN1CCc2ccccc21 | inactive | inactive | 2.78% [at 17.1 µM, percent relative to cAMP agonist control] | inactive | -6.37% [at 30.8 µM] | 14.8% [at 30.8 µM] | – | – | – | –
11 | Cc1csc2nc(CNS(=O)(=O)c3ccc4c(c3)CCCC4)cn12 | inactive | inactive | -3.4% [at 17.1 µM, percent relative to cAMP agonist control] | inactive | -30.8% [at 30.8 µM] | -8.72% [at 30.8 µM] | – | – | – | –
12 | CC(C)Oc1nc(-c2ccccc2Cl)nc2ccccc12 | inactive | inactive | – | inactive | – | – | inactive | inactive | inactive | –
13 | CSCCC(NS(=O)(=O)c1ccc2c(c1)OCCO2)C(=O)N(C)Cc1ccc(F)cc1 (stereo not given) | inactive | inactive | 1.67% [at 17.1 µM, percent relative to cAMP agonist control] | inactive | -2.77% [at 30.8 µM] | 5.06% [at 30.8 µM] | – | – | – | –
14 | Cc1sc2ncnc(N3CCC(C(=O)Nc4ccccc4C(C)(C)C)CC3)c2c1C | inactive | inactive | – | inactive | – | – | inactive | inactive | inactive | –
15 | Cn1cccc1/C=C1\CCC/C(=C\c2cccn2C)C1=O | 75.7 µM (active) | inactive | – | 75.7 µM (active) | – | – | inactive | inactive | 39.8 µM (active) | –
16 | COc1ccc(C)cc1-n1c(-c2ccc(Cl)cc2)cc2c1CC(C)(C)CC2=O | inactive | inactive | – | – | – | – | inactive | inactive | inactive | inactive [at 12.7 µM]
17 | O=C(CCCOc1ccccc1)Nc1ccc(Cl)cn1 | inactive | inactive | – | inactive | – | – | inactive | inactive | inactive | –
18 | CCCn1c(=O)n(C)c(=O)c2c(SCC(=O)NCc3ccco3)nc(C3CC3)nc21 | inactive | inactive | – | inactive | – | – | inactive | inactive | inactive | –
19 | O=C1CCC/C(=N/NC(=O)c2sc3ccccc3c2Cl)C1 | inactive | inactive | – | 16.9 µM (active) | – | – | inactive | inactive | 22.4 µM (active) | –
20 | Cc1c(C(=O)N2CCC2)oc2ccc(Br)cc12 | inactive | inactive | – | 33.8 µM (active) | – | – | inactive | inactive | inactive | –

Row | Structure (SMILES) | Potency [1] | Potency [2] | activation [3] | Potency [4] | activity change, negative = inhibition [5] | activation [6] | Potency [3] | Potency [5] | Potency [6] | outcome [4]
21 | COc1ccccc1CCC(=O)Nc1cc(S(=O)(=O)N2CCCCC2)ccc1N1CCN(C)CC1 | inactive | inactive | – | inactive | – | – | inactive | inactive | 63.1 µM (active) | –
22 | COc1ccc(/C=N/Nc2nnc(C)n2N)cc1OC(C)=O | inactive | inactive | – | inactive | – | – | inactive | inactive | inactive | –
23 | COC(=O)c1cc2occc2n1Cc1cccc(C)c1 | inactive | inactive | – | inactive | – | – | inactive | inactive | inactive | –
24 | COC(=O)c1cc(C#N)c(Oc2ccccc2OC)nc1C | inactive | inactive | – | inactive | – | – | inactive | inactive | inactive | –
25 | COc1cc(NC(=O)CCc2c(C)nc3c4c(C)cc(C)nc4nn3c2C)cc(OC)c1 | inactive | inactive | – | inactive | – | – | inactive | inactive | inactive | –
26 | CN(Cc1ccccc1)C(=O)C1CCCN(Cc2cccc(Cl)c2)C1 (stereo not given) | inactive | inactive | – | inactive | – | – | inactive | inactive | inactive | –
27 | COc1ccc(-n2ccn(Cc3ccc(C)cc3)c(=O)c2=O)cc1OC | inactive | inactive | – | inactive | – | – | inactive | inactive | inactive | –
28 | COC(=O)COc1ccc(C(c2c(C)[nH][nH]c2=O)c2c(C)[nH][nH]c2=O)cc1 | inactive | inactive | – | inactive | – | – | inactive | inactive | inactive | –
29 | O=C(c1ccco1)N(CCC(c1ccccc1)c1ccco1)Cc1ccccc1 (stereo not given) | 44.7 µM (active) | inactive | 1.75% [at 17.1 µM, percent relative to cAMP agonist control] | inactive | -8.3% [at 30.8 µM] | 15.8% [at 30.8 µM] | – | – | – | –
30 | Fc1ccc(-c2ccc3nccn3c2)cc1Cl | inactive | inactive | 2.32% [at 17.1 µM, percent relative to cAMP agonist control] | inactive | -1.11% [at 30.8 µM] | 10.1% [at 30.8 µM] | – | – | – | –
31 | CSc1ccc(/C=N/NC(=O)CN2CCN(Cc3ccc(Cl)cc3)CC2)cc1 | inactive | inactive | – | inactive | – | – | inactive | inactive | inactive | –
32 | Cc1ccc(Cc2cnc(N3C(=N)SC(c4ccccc4)C3=O)s2)cc1 (stereo not given) | inactive | inactive | 9.77% [at 17.1 µM, percent relative to cAMP agonist control] | inactive | -12.3% [at 30.8 µM] | 27.7% [at 30.8 µM] | – | – | – | –
33 | Cc1[nH][nH]c(=O)c1C(c1c(C)[nH][nH]c1=O)c1cn(Cc2cccc3ccccc23)c2ccccc12 | 75.7 µM (active) | inactive | – | inactive | – | – | inactive | inactive | 12.6 µM (active) | –
34 | Cc1cccc(S(=O)(=O)NC(=O)C2(C)CCN2C(=O)Cc2cc(F)ccc2F)c1 (stereo not given) | inactive | inactive | 11.8% [at 17.1 µM, percent relative to cAMP agonist control] | inactive | 9.86% [at 30.8 µM] | -2.2% [at 30.8 µM] | – | – | – | –
35 | O=C(Nc1ccc(-c2nnc(-c3ccco3)o2)cc1)C(c1ccccc1)c1ccccc1 | inactive | inactive | – | inactive | – | – | inactive | inactive | inactive | –
36 | CC(=O)Nc1cc(C(=O)NCc2ccco2)ccc1Sc1ccc(C)cc1 | inactive | inactive | 3.77% [at 17.1 µM, percent relative to cAMP agonist control] | inactive | -18.4% [at 30.8 µM] | 6.12% [at 30.8 µM] | – | – | – | –
37 | Cc1cc(C)cc(OCCSc2nc(-c3ccc(C(C)(C)C)cc3)nc3cc(=O)[nH]n23)c1 | 67.5 µM (active) | inactive | – | – | – | – | inactive | inactive | inactive | inactive [at 12.7 µM]
38 | CC1=C(CO)C(=O)OC([C@@H](C)C2CC[C@H]3C4C[C@H]5O[C@]56[C@@H](O)C=CC(=O)[C@]6(C)C4CC[C@]23C)C1 (stereo not given in full) | 84.9 µM (active) | inactive | – | inactive | – | – | inactive | inactive | inactive | –
39 | COc1ccc(C2CC(c3ccccc3OC(C)=O)=NN2C(C)=O)cc1 (stereo not given) | inactive | inactive | – | inactive | – | – | inactive | inactive | inactive | –
40 | c1cncc(-c2nc(NCCCN3CCOCC3)c3c4c(sc3n2)CCC4)c1 | inactive | inactive | – | inactive | – | – | inactive | inactive | inactive | –
